# In PubChem BioAssay (NCATS):
# “And” between values parts separate entries of the source, which are not always exact repeats. Identical values can stand only once. Records with an inconclusive call do not appear. The source made the active and inactive calls. Unless noted, calls come from the whole dose curve.
# Assays:
# [1] = target: Voltage-gated inwardly rectifying potassium channel KCNH2 (Homo sapiens) (UniProt Q12809); assay: qHTS Assay for Small Molecule Inhibitors of the Human hERG Channel Activity (AID 588834; active = well fitted inhibition curve with a large enough effect;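 note: lower thallium flux fluorescence means stronger hERG block; nearly all actives have a fitted effect of over 50% in size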; note: potency is the fitted concentration of half-maximal effect); details: U2OS BacMam hERG, FluxOR thallium flux fluorescence; series mostly up to 46.1 µM
# Chain of Voltage-gated inwardly rectifying potassium channel KCNH2 (Homo sapiens) (Q12809 whole entry, looked up): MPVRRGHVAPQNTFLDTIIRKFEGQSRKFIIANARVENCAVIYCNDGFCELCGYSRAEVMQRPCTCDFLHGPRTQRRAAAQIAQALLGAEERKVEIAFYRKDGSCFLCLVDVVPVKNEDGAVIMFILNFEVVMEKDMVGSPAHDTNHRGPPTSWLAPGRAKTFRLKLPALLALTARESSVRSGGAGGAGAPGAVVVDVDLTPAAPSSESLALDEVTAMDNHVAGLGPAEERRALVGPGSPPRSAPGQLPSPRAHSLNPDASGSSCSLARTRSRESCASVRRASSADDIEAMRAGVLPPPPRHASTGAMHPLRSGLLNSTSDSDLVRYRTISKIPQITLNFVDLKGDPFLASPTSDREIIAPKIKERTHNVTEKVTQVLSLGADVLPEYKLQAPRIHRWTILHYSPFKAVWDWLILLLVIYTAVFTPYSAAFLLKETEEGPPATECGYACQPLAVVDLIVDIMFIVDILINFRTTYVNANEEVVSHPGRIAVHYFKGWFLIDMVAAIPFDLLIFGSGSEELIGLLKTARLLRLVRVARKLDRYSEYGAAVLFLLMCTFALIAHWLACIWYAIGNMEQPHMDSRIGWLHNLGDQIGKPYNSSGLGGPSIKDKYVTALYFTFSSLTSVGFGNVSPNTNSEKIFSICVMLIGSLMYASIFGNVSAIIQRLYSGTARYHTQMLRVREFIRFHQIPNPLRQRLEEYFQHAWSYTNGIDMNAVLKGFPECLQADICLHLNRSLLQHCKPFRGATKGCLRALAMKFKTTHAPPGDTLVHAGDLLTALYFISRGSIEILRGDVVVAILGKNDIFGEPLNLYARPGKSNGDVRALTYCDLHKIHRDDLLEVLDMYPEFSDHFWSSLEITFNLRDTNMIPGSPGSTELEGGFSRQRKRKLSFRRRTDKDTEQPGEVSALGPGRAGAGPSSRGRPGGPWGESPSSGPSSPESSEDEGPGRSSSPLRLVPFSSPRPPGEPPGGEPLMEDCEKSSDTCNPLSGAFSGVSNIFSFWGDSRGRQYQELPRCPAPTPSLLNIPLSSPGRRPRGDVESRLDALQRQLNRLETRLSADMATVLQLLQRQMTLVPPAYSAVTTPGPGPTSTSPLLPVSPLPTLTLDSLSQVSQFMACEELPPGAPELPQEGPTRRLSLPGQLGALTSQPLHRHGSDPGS
# How it was run: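 Measured: FluxOR fluorescence after thallium stimulation in U2OS cells transduced with hERG by baculovirus. Compounds pre-incubated around 10 min; medium Opti-MEM with 2% FCS. AC50 from Hill equation.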
# [2] = target: Vitamin D3 receptor (Homo sapiens) (UniProt P11473); assay: qHTS assay for small molecule agonists of vitamin D receptor signaling (AID 588543); details: HEK293T VDR-UAS-bla, beta-lactamase ratio, 16 h; series mostly up to 76.8 µM;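 note: 0% = DMSO basal and 100% = reference agonist control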
# Chain of Vitamin D3 receptor (Homo sapiens) (P11473 whole entry, looked up): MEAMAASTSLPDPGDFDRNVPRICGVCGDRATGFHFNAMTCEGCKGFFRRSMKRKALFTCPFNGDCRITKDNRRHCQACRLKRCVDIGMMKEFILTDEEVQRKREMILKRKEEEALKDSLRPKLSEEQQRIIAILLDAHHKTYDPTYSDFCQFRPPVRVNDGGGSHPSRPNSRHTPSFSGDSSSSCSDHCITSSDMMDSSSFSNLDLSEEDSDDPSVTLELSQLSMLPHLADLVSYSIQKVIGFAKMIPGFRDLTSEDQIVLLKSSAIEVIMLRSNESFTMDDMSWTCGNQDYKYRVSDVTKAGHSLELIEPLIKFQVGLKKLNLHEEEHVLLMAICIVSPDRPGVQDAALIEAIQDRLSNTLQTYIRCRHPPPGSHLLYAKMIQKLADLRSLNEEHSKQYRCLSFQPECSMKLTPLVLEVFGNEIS
# How it was run: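 qHTS in agonist mode: compound titrations stimulate a VDR-driven β-lactamase reporter in HEK293T cells over 16 h at 37 °C. Response normalized to 50 nM 1α,25-dihydroxyvitamin D3 = 100%, DMSO = 0%; Hill fitting gives EC50 and maximal response.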
# [3] = qHTS assay for small molecule agonists of retinoid X receptor alpha signaling (AID 588544); details: HEK293T RXRa-UAS-bla, beta-lactamase reporter, 18 h; 530 nm emission
# [4] = target: Retinoic acid receptor RXR-alpha (Homo sapiens) (UniProt P19793); assay: as above; details: HEK293T RXRa-UAS-bla, beta-lactamase reporter, 18 h; series mostly up to 76.7 µM
# Chain of Retinoic acid receptor RXR-alpha (Homo sapiens) (P19793 whole entry, looked up): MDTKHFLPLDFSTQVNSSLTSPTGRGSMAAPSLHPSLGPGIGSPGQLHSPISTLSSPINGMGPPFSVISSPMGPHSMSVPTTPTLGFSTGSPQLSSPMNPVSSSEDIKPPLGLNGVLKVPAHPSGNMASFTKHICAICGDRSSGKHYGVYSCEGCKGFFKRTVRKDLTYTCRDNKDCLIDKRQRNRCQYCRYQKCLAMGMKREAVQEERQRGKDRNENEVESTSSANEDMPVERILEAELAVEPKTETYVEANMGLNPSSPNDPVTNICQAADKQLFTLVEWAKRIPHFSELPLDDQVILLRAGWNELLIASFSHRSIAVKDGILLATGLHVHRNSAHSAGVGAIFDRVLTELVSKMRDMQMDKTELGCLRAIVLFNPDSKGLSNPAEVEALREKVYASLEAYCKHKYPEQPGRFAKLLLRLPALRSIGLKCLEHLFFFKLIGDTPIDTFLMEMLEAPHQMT
# [5] = target: Thyroid hormone receptor beta (Homo sapiens) (UniProt P10828); assay: qHTS assay for small molecule agonists of thyroid hormone receptor beta signaling (AID 588545); details: TR-UAS-bla GripTite HEK 293, beta-lactamase ratio, agonist mode, 18 h, percent of T3 response, DMSO as zero; series mostly up to 76.7 µM;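 note: 0% = DMSO only and 100% = 10 nM T3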
# Chain of Thyroid hormone receptor beta (Homo sapiens) (P10828 whole entry, looked up): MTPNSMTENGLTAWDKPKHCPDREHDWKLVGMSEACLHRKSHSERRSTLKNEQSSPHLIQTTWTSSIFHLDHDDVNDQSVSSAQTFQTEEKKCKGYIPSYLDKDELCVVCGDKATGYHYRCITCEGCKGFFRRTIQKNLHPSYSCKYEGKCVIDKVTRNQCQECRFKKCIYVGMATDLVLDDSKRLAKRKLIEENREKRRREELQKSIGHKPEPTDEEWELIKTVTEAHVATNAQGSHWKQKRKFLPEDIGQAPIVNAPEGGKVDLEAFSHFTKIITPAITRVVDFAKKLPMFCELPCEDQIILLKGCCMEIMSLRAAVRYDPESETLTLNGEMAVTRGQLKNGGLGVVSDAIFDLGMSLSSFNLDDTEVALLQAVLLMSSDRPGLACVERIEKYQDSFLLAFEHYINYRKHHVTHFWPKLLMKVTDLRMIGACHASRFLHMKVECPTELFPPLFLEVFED
# How it was run: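 Compounds were tested as agonists in TR-UAS-bla-GripTite HEK 293 cells. After 18 hrs at 37 C, CCF4 substrate was added and fluorescence read after 2 hrs at room temperature.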
# [6] = qHTS assay for small molecule antagonists of retinoid X receptor alpha signaling (AID 588546; active = well fitted inhibition curve with a large enough effect in the signal ratio, with a control signal flat, not every such curve was filed as active; the % refers to the signal ratio;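 note: cells stimulated with 9-cis-retinoic acid as agonist; % is set by controls: 0 for no effect and ±100 for the full control effect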); details: HEK293T RXRa-UAS-bla, beta-lactamase ratio, antagonist mode; measured here: W530 green channel, cytotoxicity proxy
# How it was run: (§1)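 Beta-lactamase reporter inhibition, read as CCF4 fluorescence ratio (ex 405, em 460/530 nm) after 2 h at RT. HEK293T UAS-bla cells, 2500/well, were stimulated with 9-cis-RA at 500 or 100 nM final alongside test compound for 18 h at 37 C.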
# [7] = target: Retinoic acid receptor RXR-alpha (Homo sapiens) (UniProt P19793); assay: as above; details: HEK293T RXRa-UAS-bla, beta-lactamase ratio, antagonist mode
# How it was run: as §1
# [8] = target: Thyroid hormone receptor beta (Homo sapiens) (UniProt P10828); assay: qHTS assay for small molecule antagonists of thyroid hormone receptor beta signaling (AID 588547; active = well fitted inhibition curve with a large enough effect in the signal ratio, with a control signal flat, not every such curve was filed as active; the % refers to the signal ratio;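 note: cells stimulated with 0.4 nM T3 agonist during compound exposure; % is set by controls: 0 for no effect and ±100 for the full control effect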); details: TR-UAS-bla HEK293, beta-lactamase ratio, antagonist mode, 18 h
# How it was run: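 Inhibition of T3-driven (0.4nM final) beta-lactamase reporter activity was measured over 0.59 nM to 92 uM compound after 18 h at 37 C. The cells were GripTite HEK293 TR-UAS-bla in charcoal/dextran-stripped serum, with CCF4 ratio read-out and IC50 from Hill fits.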
# [9] = target: Vitamin D3 receptor (Homo sapiens) (UniProt P11473); assay: qHTS assay for small molecule antagonists of vitamin D receptor signaling (AID 588541); details: HEK293T VDR-UAS-bla, beta-lactamase ratio, antagonist mode; series mostly up to 76.7 µM; note: potency is the fitted concentration of half-maximal effect
# How it was run: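 Antagonist-mode beta-lactamase reporter assay: HEK293T VDR-UAS-bla cells were exposed to titrated compound alongside 1-alpha,25-dihydroxyvitamin D3 at 3 nM final for 16 h. Values were normalized to the 50 nM agonist control and DMSO basal, with IC50 and efficacy from Hill equation fits.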
smiles,measurement,setting,value
NC1CCc2cc(O)c(O)cc2C1 (stereo unspecified),Potency,[1],inactive
CCCN1CCO[C@@H]2c3cc(O)ccc3OC[C@H]21,Potency,[1],inactive
CC(C)(O)C(=O)Nc1ccc([N+](=O)[O-])c(C(F)(F)F)c1,outcome,[2],inactive
same,max response,[3],11.6%
same,Potency,[4],inactive
same,outcome,[5],inactive
same,max response,[6],15.1%
same,max response,[7],-2.4% (inactive)
same,activity change % (negative = inhibition),[8],23.5% (inactive)
same,Potency,[1],inactive
c1ccc(CCCN2CCN(CCOC(c3ccccc3)c3ccccc3)CC2)cc1,Potency,[1],0.501 µM (active)
Clc1ccc(C(c2ccc(Cl)cc2)n2cc[n+](CC(OCc3ccc(Cl)cc3Cl)c3ccc(Cl)cc3Cl)c2)cc1 (stereo unspecified),Potency,[1],11.2 µM (active)
Nc1ccc(Cl)cc1,outcome,[5],inactive
same,max response,[6],-14.8%
same,max response,[7],-9.24% (inactive)
same,activity change % (negative = inhibition),[8],5.44% (inactive)
same,Potency,[1],inactive
O=C(O)[C@@H]1CCN1,Potency,[1],inactive
CCCN(CCC)c1c([N+](=O)[O-])cc(S(N)(=O)=O)cc1[N+](=O)[O-],outcome,[2],inactive
same,max response,[3],-0.936%
same,Potency,[4],inactive
same,max response,[6],-18.5%
same,max response,[7],2.44% (inactive)
same,activity change % (negative = inhibition),[8],0.13% (inactive)
CCCCOC(=O)c1ccccc1C(=O)OCc1ccccc1,max response,[3],-17.6% and 5.59%
same,Potency,[4],inactive
same,outcome,[5],inactive
same,max response,[6],-7.26% and -17.3%
same,max response,[7],2.44% (inactive) and -9.61% (inactive)
same,activity change % (negative = inhibition),[8],11.3% (inactive)
c1ccc2sc(C3(N4CCCCC4)CCCCC3)cc2c1,Potency,[1],2.82 µM (active)
COC(C)(C)CCCC(C)C/C=C/C(C)=C/C(=O)OC(C)C (stereo unspecified),max response,[3],13.2%
same,Potency,[4],inactive
same,outcome,[5],inactive
same,max response,[6],2.28% and 4.86%
same,max response,[7],-11.7% (inactive) and -5.86% (inactive)
same,activity change % (negative = inhibition),[8],-7.54% (inactive) and 20% (inactive)
same,Potency,[1],inactive
CCCCCC[C@H]1C(=O)O[C@H](C)[C@H](NC(=O)c2cccc(NC=O)c2O)C(=O)O[C@@H](C)[C@@H]1OC(=O)CC(C)C,outcome,[5],inactive
CC[N+]1(CCOC(=O)C(O)(c2ccccc2)c2ccccc2)CCCCC1,Potency,[1],inactive
O=C(O)c1cc(Oc2ccc(C(F)(F)F)cc2Cl)ccc1[N+](=O)[O-],max response,[3],11.8%
same,Potency,[4],inactive
same,outcome,[5],inactive
same,max response,[6],-4.23%
same,max response,[7],-9.38% (inactive)
same,activity change % (negative = inhibition),[8],-21.5% (inactive)
O=C1CCCN1CC#CCN1CCCC1,Potency,[1],inactive
O=C1C(I)=CC(=C(c2cc(I)c(O)c(I)c2)c2ccccc2C(=O)O)C=C1I,Potency,[1],inactive
O=C(O)COc1nc(Cl)c(Cl)cc1Cl,Potency,[9],inactive
same,outcome,[5],inactive
same,max response,[6],0.628%
same,max response,[7],6.2% (inactive)
same,activity change % (negative = inhibition),[8],3.94% (inactive)
O=C(O)COc1ccccc1,Potency,[9],inactive
same,outcome,[2],inactive
same,outcome,[5],inactive
same,max response,[6],0.163%
same,max response,[7],-9.5% (inactive)
same,activity change % (negative = inhibition),[8],-9.48% (inactive)
NC(CCP(=O)(O)O)C(=O)O (stereo unspecified),Potency,[1],inactive
NC(=O)CN1CC(O)CC1=O (stereo unspecified),Potency,[1],inactive
CCCN(CCC)C1CCc2ccc(O)cc2C1 (stereo unspecified),Potency,[1],2.24 µM (active)
CC(C)Oc1cccc(NC(=O)c2ccccc2C(F)(F)F)c1,Potency,[9],inactive
same,outcome,[2],inactive
same,outcome,[5],inactive
same,max response,[6],0.398%
same,max response,[7],-12.2% (inactive)
same,activity change % (negative = inhibition),[8],-3.3% (inactive)
NC(=NCCC[C@H](N)C(=O)O)N[N+](=O)[O-],Potency,[1],inactive
CC(=O)[O][Hg][c]1ccccc1,Potency,[9],1.58 µM (active) and 2.51 µM (active)
same,Potency,[1],14.1 µM (active) and 25.1 µM (active)
NC(CP(=O)(O)O)C(=O)O (stereo unspecified),Potency,[1],inactive
CN1C2CCC1CC(OC(=O)c1cc(Cl)cc(Cl)c1)C2 (stereo unspecified),Potency,[1],3.55 µM (active)
NC1CC1c1ccccc1 (stereo unspecified),Potency,[1],inactive
C[N+](C)(C)CC(=O)O,Potency,[1],inactive
CC(=O)NCCc1c[nH]c2ccccc12,Potency,[1],inactive
